Laboratory results published in PubChem BioAssay.
Active and inactive are the calls of the source.

How the values were obtained:
[1] = tested on: Human papillomavirus type 1a protein E7 (residues 44-93); test: HPV1a E7 fragment binders on microarrays, primary screen, biochemical, small-molecule microarray, residues 44-93, 635 nm fluorescence (AID 1108); settings: small-molecule microarray binding, fluorescence 635 nm; higher = more signal;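 further: E7 fragment applied at 1 µg/mL in TBST for 1 h at 4 C; score combines spot fluorescence with its signal to noise ratio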
[2] = modulators of HCV replicon luciferase signal, primary screen, HCV replication inhibitor project, Huh7 cells, luciferase reporter (AID 1109); settings: 48 h, higher = more signal;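 further: huh7 hepatoma cells harbouring a luciferase neomycin HCV replicon reporter; luciferase luminescence as measure of HCV replicon replication; test concentration not given here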
[3] = molecular target: Left-right determination factor 2 (Homo sapiens) (UniProt O00292); test: LEFTY2 binders on small-molecule microarrays, primary screen, biochemical, small-molecule microarray, 635 nm fluorescence scan (AID 1110); settings: LEFTY2 binding, higher = more signal
Chain of Left-right determination factor 2 (Homo sapiens) (O00292 whole entry, looked up): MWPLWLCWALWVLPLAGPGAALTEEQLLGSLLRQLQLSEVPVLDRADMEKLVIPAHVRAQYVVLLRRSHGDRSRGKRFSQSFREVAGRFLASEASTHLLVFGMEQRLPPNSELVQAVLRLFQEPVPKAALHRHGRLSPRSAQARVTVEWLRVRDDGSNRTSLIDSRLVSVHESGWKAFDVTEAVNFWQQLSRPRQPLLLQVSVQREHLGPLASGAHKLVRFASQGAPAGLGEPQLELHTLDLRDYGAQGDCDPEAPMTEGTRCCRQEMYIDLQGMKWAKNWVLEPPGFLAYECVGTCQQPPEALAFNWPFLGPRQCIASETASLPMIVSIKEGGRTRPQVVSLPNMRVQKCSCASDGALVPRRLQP

[4] = molecular target: Calmodulin-1 (Homo sapiens) (UniProt P0DP23); test: CALM1 binders on microarrays, EGTA buffer, profiling panel, biochemical, small-molecule microarray, Cy5-labelled CALM1 (AID 1111); settings: Cy5-CALM1 binding fluorescence, higher = more signal;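 further: labelled calmodulin applied in Tris saline Tween buffer holding calcium plus EGTA and DTT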
[5] = molecular target: Calmodulin-1 (Homo sapiens) (UniProt P0DP23); test: calcium-bound CALM1 binders on microarrays, profiling panel, artefact control for SMM control-protein annotation, biochemical, small-molecule microarray, Cy5-labelled CALM1, plus calcium (AID 1112); settings: Cy5-CALM1 binding fluorescence, higher = more signal;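 further: score merges spot fluorescence with signal to noise from triplicate slides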
[6] = small-molecule microarray binders of probe aWnt5a, primary screen, biochemical, biotinylated probe, 635/667 nm fluorescence (AID 1113); settings: higher = more signal;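 further: score merges 667 nm fluorescence intensity with signal-to-noise per printed feature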
[7] = small-molecule microarray binders of probe aShh, primary screen, biochemical, biotinylated probe, 635/667 nm fluorescence (AID 1114); settings: higher = more signal;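 further: probe is biotin-labelled aShh protein from a stem cell growth factor screen; measures binding of labelled protein to compounds printed on the slide; score merges feature fluorescence at 667 nm with signal-to-noise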
[8] = small-molecule microarray binders of probe aNog, primary screen, biochemical, biotinylated probe, 635/667 nm fluorescence (AID 1115); settings: higher = more signal;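 further: probe is biotinylated aNog protein used at 0.15 µg/mL for 1 h at 4 C; z-score combines 667 nm fluorescence of each spot with its signal to noise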
[9] = molecular target: Torsin-1A-interacting protein 1 (Homo sapiens) (UniProt Q5JTV8); test: LAP1 binders from COS7 cell lysate, primary screen, small-molecule microarray, 635/667 nm fluorescence (AID 1116); settings: COS7-hLAP1 lysate binding, 635 nm fluorescence, higher = more signal
Chain of Torsin-1A-interacting protein 1 (Homo sapiens) (Q5JTV8 whole entry, looked up): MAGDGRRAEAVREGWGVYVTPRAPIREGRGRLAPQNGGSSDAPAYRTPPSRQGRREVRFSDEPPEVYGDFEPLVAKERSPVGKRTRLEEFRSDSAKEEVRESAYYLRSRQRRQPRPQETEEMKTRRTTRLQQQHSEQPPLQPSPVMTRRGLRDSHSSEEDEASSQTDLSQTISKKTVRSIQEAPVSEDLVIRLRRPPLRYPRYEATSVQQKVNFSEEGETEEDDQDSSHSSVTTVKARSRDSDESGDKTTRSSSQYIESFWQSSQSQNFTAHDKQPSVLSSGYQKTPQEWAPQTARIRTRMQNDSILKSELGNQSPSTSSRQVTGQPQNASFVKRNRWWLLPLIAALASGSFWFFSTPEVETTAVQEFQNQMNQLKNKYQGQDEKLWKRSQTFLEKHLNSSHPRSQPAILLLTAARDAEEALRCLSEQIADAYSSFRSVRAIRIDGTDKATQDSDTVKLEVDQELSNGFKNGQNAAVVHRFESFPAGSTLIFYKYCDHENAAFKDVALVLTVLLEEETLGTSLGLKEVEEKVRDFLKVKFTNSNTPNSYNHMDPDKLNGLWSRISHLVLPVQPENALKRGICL

[10] = molecular target: Alpha-bungarotoxin (Bungarus multicinctus) (UniProt P60615); test: alpha-bungarotoxin binders on microarray, profiling panel, artefact control for SMM control protein annotation, biochemical, small-molecule microarray, Alexa647 label, 635/667 nm fluorescence (AID 1117); settings: alpha-BTX-A647 binding fluorescence, higher = more signal
Chain of Alpha-bungarotoxin (Bungarus multicinctus) (P60615 whole entry, looked up): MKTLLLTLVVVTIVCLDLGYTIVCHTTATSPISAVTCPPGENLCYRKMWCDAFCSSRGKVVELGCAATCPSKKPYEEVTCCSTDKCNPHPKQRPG

Albumin (Bos taurus) = Albumin (Bos taurus) (UniProt P02769); test: bovine serum albumin binders on microarray, profiling panel, artefact control for SMM control protein annotation, biochemical, small-molecule microarray, Alexa647 label, 635/667 nm fluorescence (AID 1118); settings: BSA-A647 binding, fluorescence 635 nm, higher = more signal;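 further: score merges 667 nm emission intensity and signal-to-noise per printed compound spot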
Chain of Albumin (Bos taurus) (P02769 whole entry, looked up): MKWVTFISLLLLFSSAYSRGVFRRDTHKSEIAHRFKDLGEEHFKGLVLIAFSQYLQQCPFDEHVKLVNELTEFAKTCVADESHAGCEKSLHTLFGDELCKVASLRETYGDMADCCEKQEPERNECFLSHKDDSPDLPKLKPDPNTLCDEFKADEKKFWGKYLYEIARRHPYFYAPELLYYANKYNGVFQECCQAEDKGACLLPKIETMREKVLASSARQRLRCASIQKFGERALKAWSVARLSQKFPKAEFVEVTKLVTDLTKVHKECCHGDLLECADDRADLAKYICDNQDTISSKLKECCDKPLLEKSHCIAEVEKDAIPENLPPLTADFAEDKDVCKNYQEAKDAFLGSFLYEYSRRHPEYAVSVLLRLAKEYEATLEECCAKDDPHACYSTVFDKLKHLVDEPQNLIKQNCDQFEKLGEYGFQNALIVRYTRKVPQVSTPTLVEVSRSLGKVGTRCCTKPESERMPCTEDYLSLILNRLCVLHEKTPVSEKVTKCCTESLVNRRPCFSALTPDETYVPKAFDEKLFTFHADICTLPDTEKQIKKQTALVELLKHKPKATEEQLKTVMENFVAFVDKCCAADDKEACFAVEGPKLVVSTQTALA

[11] = small-molecule microarray binders of probe aXIP, primary screen, biochemical, NeuroSMM set, 635/667 nm fluorescence (AID 1119); settings: higher = more signal, called active from +8 up or from −8 down;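 further: probe is the protein aXip251-270 applied at 1 µg/mL to compound-printed slides; binding of probe to printed compounds measured as 667 nm fluorescence plus signal to noise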
[12] = small-molecule binders of probe aNOTCH3, primary screen, biochemical, small-molecule microarray, 635/667 nm fluorescence (AID 1120); settings: higher = more signal;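 further: probe is a biotin-tagged antibody raised against NOTCH3 rather than NOTCH3 protein; score merges spot fluorescence near 667 nm with spot signal to noise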
[13] = small-molecule binders of probe aNOTCH2, primary screen, biochemical, small-molecule microarray, 635/667 nm fluorescence (AID 1121); settings: higher = more signal;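 further: score merges feature fluorescence read at 667 nm with its signal to noise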
[14] = molecular target: Carbonic anhydrase 2 (Homo sapiens) (UniProt P00918); test: CAII small-molecule binders, profiling panel, biochemical, small-molecule microarray, Alexa647-labelled CAII (AID 1122); settings: CAII-A647 binding fluorescence, higher = more signal
[15] = COS7 lysate on small-molecule microarray, probe aHis, 635 nm (AID 1123); settings: COS7 cell lysate, fluorescence, higher = more signal;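 further: z-score combines 667nm fluorescence intensity with signal-to-noise per printed compound spot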
[16] = compound binding in COS7 lysate, probe aLAP1, primary screen, cell lysate, small-molecule microarray (AID 1124); settings: probe aLAP1, fluorescence, higher = more signal;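 further: lysate comes from COS7 cells expressing LAP1 and is applied at 0.3 µg/mL; score merges spot fluorescence near 667 nm with signal-to-noise over triplicate slides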
Sam68 (KHDRBS1) = test: Sam68 small-molecule binders, primary screen, biochemical, small-molecule microarray, 635 nm fluorescence (AID 1125); settings: small-molecule microarray binding, higher = more signal;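 further: score merges 667 nm channel intensity with signal to noise over triplicate slides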
[17] = tested on: Chordin-like protein 2 (CHRDL2); test: CHRDL2 small-molecule binders, primary screen, biochemical, small-molecule microarray, 635 nm fluorescence (AID 1126); settings: small-molecule microarray binding, fluorescence 635 nm; higher = more signal;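 further: printed compound slides probed with Chrdl2 protein at 4 µg/mL for 1 h at 4 C; score merges 667 nm emission intensity with signal to noise over three replicate slides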
[18] = molecular target: Concanavalin-A (Canavalia ensiformis) (UniProt P02866); test: ConA small-molecule binders, primary screen, artefact control for SMM control protein annotation, biochemical, small-molecule microarray, Alexa647 label, 635 nm (AID 1127); settings: ConA-A647 binding fluorescence, higher = more signal;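 further: z combines 667 nm emission intensity with signal-to-noise across three replicate slides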
Chain of Concanavalin-A (Canavalia ensiformis) (P02866 whole entry, looked up): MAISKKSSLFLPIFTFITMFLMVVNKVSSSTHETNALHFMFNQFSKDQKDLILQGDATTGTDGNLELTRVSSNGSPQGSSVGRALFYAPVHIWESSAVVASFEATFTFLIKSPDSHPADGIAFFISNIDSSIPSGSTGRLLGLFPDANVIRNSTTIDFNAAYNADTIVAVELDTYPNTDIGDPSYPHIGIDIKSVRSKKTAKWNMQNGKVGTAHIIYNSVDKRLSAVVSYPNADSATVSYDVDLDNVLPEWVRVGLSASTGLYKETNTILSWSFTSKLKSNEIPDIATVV

Compound	composite z-score [1]	z-score [2]	composite z-score [3]	composite z-score [4]	composite z-score [5]	composite z-score [6]	composite z-score [7]	composite z-score [8]	composite z-score [9]	composite z-score [10]	composite z-score (Albumin (Bos taurus))	composite Z-score [11]	composite z-score [12]	composite z-score [13]	composite z-score [14]	composite z-score [15]	composite z-score [16]	composite z-score (Sam68 (KHDRBS1))	composite z-score [17]	composite z-score [18]
NC(=O)NCC#Cc1ccc2c(c1)[C@]1(C(=O)N2)[C@H](C(=O)N2CCCCCCC2)[C@H]2C(=O)O[C@H](c3ccccc3)[C@H](c3ccccc3)N2[C@@H]1c1ccc(O)cc1	0.0787	-1.13	0.953	2.38	0.509	0.754	1.54	2.78	2.19	2.01	0.408	-0.573 (inactive)	1.38	0.796	0.341	1.2	0.624	1.07	1.2	1.09
COC(=O)[C@@]1(CCC(=O)OC(C)(C)C)N=C(c2ccc(OCCCO)cc2)O[C@H]1c1ccccc1CN=[N+]=[N-]	0.263	-2.6	-0.471	0.183	-0.222	0.0079	-0.0035	-0.0655	0.868	0.592	-0.0515	0.69 (inactive)	-0.0984	-0.0786	0.743	1.41	0.348	-0.126	-0.141	0.855
CCCCC(=C=CC[C@H](O)c1ccc(OCCO)cc1)C[C@H](O)c1ccccn1	1.31	-0.028	0.295	0.587	-0.758	-0.0758	-0.0011	0.253	0.875	0.634	-0.273	0.611 (inactive)	0.102	-0.0614	0.562	1.04	0.967	1.18	0.0162	0.544
CC(=O)n1cc(C(O)C2C=CC3C(=O)N(c4ccccc4)C(=O)C3N2Nc2ccccc2F)c2ccccc21 (stereo not given)	1.13	-0.159	-0.747	1.64	-0.494	-0.0566	0.0723	-0.305	0.488	0.403	0.332	0.169 (inactive)	-0.189	-0.162	0.754	1.84	0.386	0.505	-0.997	0.76
COCCOC(=O)N1C(=O)[C@@]2(c3cc(C#CC4=CCCCC4)ccc31)[C@H](C(=O)N1CCN(c3ncccn3)CC1)[C@H]1C(=O)O[C@H](c3ccccc3)[C@H](c3ccccc3)N1[C@@H]2c1ccccc1OCCO	1.38	-1.9	0.419	0.936	0.473	-0.0778	-0.19	-0.0845	0.961	0.903	0.768	0.0421 (inactive)	0.0433	-0.0928	0.169	1.8	0.35	1.31	0.277	1.11
